43 molecules from PubChem BioAssay AID887 (National Center for Advancing Translational Sciences (NCATS), 2007) can be followed below.

Values joined by “and” are separate entries in the source; they are usually repeats but may differ in a detail not shown here. Identical values can stand only once. Screen size: about 74,000 compounds; about 1,100 (1.5%) were called active. A call without a number means that no potency is given here. Another 5% or so got no clear call; they are omitted. The full list was thinned out, with actives kept by preference. A number with no mark means an inactive call. Calls follow the shape of the dose curve; as a rule, active = well fitted inhibition curve with a large enough effect; inconclusive = small, poorly fitted or top-dose-only effect; inactive = no such curve, though single readings can be large or run the other way.
Potency is read from the fitted curve at half-maximal effect.

Polyunsaturated fatty acid lipoxygenase ALOX15 (Homo sapiens), sequence (P16050 whole entry, looked up): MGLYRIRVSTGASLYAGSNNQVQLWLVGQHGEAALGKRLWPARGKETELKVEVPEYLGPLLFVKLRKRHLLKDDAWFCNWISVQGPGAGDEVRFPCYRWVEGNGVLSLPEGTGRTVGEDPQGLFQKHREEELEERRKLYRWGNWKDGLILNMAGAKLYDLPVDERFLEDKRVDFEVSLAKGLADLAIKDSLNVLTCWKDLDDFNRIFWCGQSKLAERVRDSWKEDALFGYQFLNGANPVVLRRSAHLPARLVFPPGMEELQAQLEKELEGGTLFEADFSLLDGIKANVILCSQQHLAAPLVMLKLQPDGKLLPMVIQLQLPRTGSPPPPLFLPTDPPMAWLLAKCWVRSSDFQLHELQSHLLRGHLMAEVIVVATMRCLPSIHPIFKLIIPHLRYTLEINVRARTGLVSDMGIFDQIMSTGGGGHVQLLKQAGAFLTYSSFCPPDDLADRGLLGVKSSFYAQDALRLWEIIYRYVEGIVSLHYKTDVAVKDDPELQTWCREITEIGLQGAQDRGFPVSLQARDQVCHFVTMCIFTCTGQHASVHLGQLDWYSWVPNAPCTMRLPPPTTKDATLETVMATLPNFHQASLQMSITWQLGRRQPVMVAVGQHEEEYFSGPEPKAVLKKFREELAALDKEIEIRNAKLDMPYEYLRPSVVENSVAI

In the assay the target is Polyunsaturated fatty acid lipoxygenase ALOX15 (Homo sapiens) (UniProt P16050). The experiment in a line: qHTS Assay for Inhibitors of 15-hLO (15-human lipoxygenase). Also: nearly all actives have a fitted effect of over 55% in size. To be noted: purified 15hLO-1, xylenol orange hydroperoxide absorbance; series mostly up to 57.1 µM. An excerpt:
Assay Overview: NIH Molecular Libraries Screening Centers Network [MLSCN] NIH Chemical Genomics Center [NCGC] MLSCN Grant: MH081283-01A1 PI Name: Holman, T.R., University of California, Santa Cruz Human lipoxygenase 15hLO-1 is a member of the closely related lipoxygenase family of enzymes which catalyze the site-specific oxidation of arachidonic acid to various hormone precursor molecules and as such is a candidate for drug development in a variety of disease areas, such as cancer and inflammation. Inhibition of 15hLO-1 activity was screened by utilizing arachidonic acid as a substrate. The extent of hydroperoxide product formation was measured by a secondary chromogenic reaction in which xylenol orange (XO, Sigma-Aldrich, cat. number 39,818-7) reacts with the ferric ions produced from the reaction between the hydroperoxide and ferrous ions. The Fe(III)-XO complex is characterized with red-shifted absorbance at 560 nm. A purified preparation of human 15hLO-1 was supplied by Professor Ted Holman, University of California, Santa Cruz.
Assay Protocol: Buffer: 25 mM Hepes pH 7.5, 0.01% Triton X-100. Reagents/Controls: Buffer in columns 3 and 4 as negative control (no enzyme). Substrate solution: 50 uM arachidonic acid (Sigma-Aldrich, St. Louis, MO) final concentration dispensed throughout the plate. Enzyme: 40 nM 15hLO-1 final concentration in columns 1, 2, 5-48. Column 1 is neutral (100% activity). Column 2 contained pin-transferred titration of NDGA (nordihidroguaiaretic acid, Sigma-Aldrich, N 5023, top concentration 10 mM in DMSO, then 1:2 dilution in duplicate). (Dilution factor: 23 nL into 4 uL.) Chromogenic detection reagent (divalent iron/xylenol orange, Fe-XO): 200 uM xylenol orange plus 300 uM ferrous ammonium sulfate prepared freshly in 50 mM sulfuric acid. Assay Steps: Three uL of enzyme were dispensed to 1536-well Greiner black clear bottom plates. Compounds and controls (23 nL) were transferred via Kalypsys PinTool. The plates were incubated for 15 min at room temperature, and then 1 uL of substrate solution was added to start the reaction. After room temperature incubation for 6 minutes, 4 uL of Fe-XO solution was added to each well followed by a short spin (1000 rpm, 15 sec) and the plates were then incubated for 30 min. The absorbance at 405 and 573 nm were measured using ViewLux (Perkin-Elmer) High-throughput CCD imager and absorbance protocol settings. The 573-to-405 absorbance ratio was used to compute reaction progress.
A general note: In qHTS, concentration-response curves come from the screen itself.
With `COc1ccc(OCc2ccc(-c3nc4ccccc4c(=O)n3N)o2)cc1`, the activity change, negative = inhibition entry is “inactive”.
Still for that read-out and setting: in the case of `COc1cc(C(=O)Nc2oc(-c3ccccc3)c(-c3ccccc3)c2C#N)cc(OC)c1OC` it was “inactive”; in that of `Cc1cc(C)cc(N(C(C)C(=O)Nc2c(C)n(C)n(-c3ccccc3)c2=O)S(C)(=O)=O)c1` (stereo not drawn), “inactive”.
Take `O=C(NCc1ccccn1)c1ccc2nc(-c3ccco3)c(-c3ccco3)nc2c1`: the Potency is 3.16 µM (active).
As for `c1ccc(CSc2nnc(-c3ccco3)c(-c3ccco3)n2)cc1`, the Potency was 6.31 µM (active).
On to `CC(C)N(CCNC(=O)c1ccc(-n2c(=O)c(=O)[nH]c3ccccc32)cc1)C(C)C`, for which the activity change, negative = inhibition entry is “inactive”.
On the same count and under the same terms, under `CC1O[C@@H](Oc2c(-c3ccc(O)c(O)c3)oc3cc(O)cc(O)c3c2=O)C(O)C(O)C1O` (stereo partly drawn) stands “inactive”.
With `C=C1C(=O)C23C(O)C1CCC2[C@]12COC3(O)C(O)C1C(C)(C)CC[C@H]2O` (stereo partly drawn), the activity change, negative = inhibition entry was “inactive”.
`CC(C)C(c1nnnn1CCc1ccccc1)N1CCN(C(=O)c2ccco2)CC1` (stereo not drawn): the activity change, negative = inhibition entry was “inactive”.
On the same count and under the same terms, in the case of `O=C(NCCc1ccc2c(c1)OCCO2)c1cc2ccccc2o1` it was “inactive”.
On the same count and under the same terms, in the case of `CC(=O)OCC1OC(C#Cc2ccccc2Cl)C=CC1OC(C)=O` (stereo not drawn) it was -0.11% [at 11.4 µM].
On the same count and under the same terms, in the case of `COc1cccc([C@H](O)Cn2cc(-c3ccc(CON=C(C)C)cc3)nn2)c1` it was 15.5% [at 11.4 µM]; in that of `CO[C@H]1COC(=O)CCC[C@@H](C)[C@H](OC)COC(=O)[C@@H](C)NC(=O)C/C=C\[C@@H]1C`, -1.39% [at 11.4 µM]; in that of `Nc1ncnc2c1ncn2C1CC(O)C(CO)O1` (stereo not drawn), “inactive”.
With `CCCc1[nH]nc2c1C(c1ccc(Br)s1)C(C#N)=C(N)O2` (stereo not drawn), the Potency is 15.8 µM (active).
As for `CCCN(C/C=C\I)[C@@H]1CCc2cccc(O)c2C1`, the activity change, negative = inhibition entry was “inactive”.
With `CC(=O)OCC(=O)[C@@]1(O)CCC2C3CCC4=CC(=O)CC[C@@]4(C)[C@]3(F)C(O)C[C@]21C` (stereo partly drawn), the activity change, negative = inhibition entry was “inactive”.
The same measure, in the same setting: under `COc1cccc([C@H]2Oc3ccc(OC)cc3/C(=N\OCC[C@@H]3C=C[C@H](OC(C)=O)[C@H](COC(C)=O)O3)[C@@H]2O)c1` stands 7.41% [at 11.4 µM]; under `COc1ccc(CCC(=O)c2c(O)cc(OC3OC(CO)C(O)C(O)C3O[C@@H]3OC(C)C(O)C(O)C3O)cc2O)cc1O` (stereo partly drawn), “inactive”.
Turning to `C[C@@H]1/C=C\CC(=O)OC[C@H]2O[C@@H](C=C[C@@H]2O)[C@H](C)/C=C\CC(=O)OC[C@H]2O[C@H]1C=C[C@@H]2O`, the activity change, negative = inhibition is 5.92% [at 11.4 µM].
On the same count and under the same terms, under `COc1ccc(C(=O)n2nc(-c3ccc(Cl)cc3)nc2N)cc1OC` stands “inactive”; under `CN(C(=O)CN(CCO)CC(=O)N(C)C(C)(C)Cc1ccccc1)C(C)(C)Cc1ccccc1`, “inactive”.
For `C=CCn1c(SCC(=O)Nc2nc3ccccc3s2)nnc1-c1ccccc1O`, the Potency was 25.1 µM (active).
In the case of `O=C1OC(C(O)CO)C(O)=C1O` (stereo not drawn), the activity change, negative = inhibition entry was “inactive”.
Same read-out and setting: under `C[C@@H](c1ccccc1)N1C(=O)[C@H]2[C@H]3[C@H](O)[C@H](O)C/C(=N/OC[C@@H](O)COCc4ccco4)[C@@H]3CC[C@@H]2C1=O` stands 0.315% [at 11.4 µM]; under `CC(C)=CCC/C(C)=C/CO/N=C1/C[C@@H](O)[C@@H](O)[C@@H]2[C@@H]3C(=O)N(C(C)(C)C)C(=O)[C@H]3CC[C@H]12`, -9.71% [at 11.4 µM]; under `C[C@H]1CC[C@H](C(=O)O)N[C@@H]1c1ccc(C#Cc2ccccc2)cc1`, -4.38% [at 11.4 µM].
For `O=C(CSc1nnc2scc(-c3ccc(F)cc3)n12)NCc1ccco1`, the activity change, negative = inhibition result was “inactive”.
On to `COC(=O)C1=C(C)Nc2ncnn2C1c1ccco1` (stereo not drawn), for which the activity change, negative = inhibition entry was “inactive”.
Consider `CC(C)C1=CC2=CC[C@@H]3[C@](C)(CO)CCC[C@]3(C)C2CC1` (stereo partly drawn), for which the Potency was 1.58 µM (active).
As to `CCC1=C/C(=C\c2ccc3c(c2)OCO3)C(=O)S1`, the Potency is 25.1 µM (active).
For `Oc1c(Cl)cc(Cl)c(Cl)c1Cc1c(O)c(Cl)cc(Cl)c1Cl`, the Potency was 5.01 µM (active).
Regarding `O=C(O)[C@@H](O)Cc1ccccn1`, the activity change, negative = inhibition was 2.76% [at 11.4 µM].
As for `Cc1cccc2c3c(ccc12)C1=C(C(=O)C3=O)C(C)CO1` (stereo not drawn), the activity change, negative = inhibition result is “inactive”.
With `NC1(C(=O)OCc2ccccc2)CCCC1`, the activity change, negative = inhibition is -11.8% [at 11.4 µM].
For the molecule `C/C(CCN1CCc2nc(-c3ccccc3)c(-c3ccccc3)cc2C1)=N\O[C@@H](C)c1cn([C@@H]2COC[C@@H]2O)nn1`, the activity change, negative = inhibition is 0.588% [at 11.4 µM].
Turning to `Cc1ccc(-c2nc(CS(=O)CC(=O)N3CCN(c4ncccn4)CC3)c(C)o2)cc1` (stereo not drawn), the activity change, negative = inhibition entry is “inactive”.
The same measure, in the same setting: under `COC1[C@H](OC(N)=O)C(O)[C@H](Oc2ccc3c(O)c(NC(=O)c4ccc(O)c(CC=C(C)C)c4)c(=O)oc3c2C)OC1(C)C` (stereo partly drawn) stands “inactive”; under `Cc1cccc(Br)c1`, “inactive”; under `Cc1cc(C)cc(C#CC2C=CC(Oc3ccc(C4CCCC4)cc3)C(CO)O2)c1` (stereo not drawn), -14.1% [at 11.4 µM].
Take `CCCc1[nH]nc2c1C(c1ccc(OC(=O)c3ccco3)cc1)C(C#N)=C(N)O2` (stereo not drawn): the activity change, negative = inhibition result was “inactive”.
`CCOC(=O)N/N=C1/C[C@@H](O)[C@@H](O)[C@@H]2[C@@H]3C(=O)N(CC)C(=O)[C@H]3CC[C@H]12`: the activity change, negative = inhibition was 0.206% [at 11.4 µM].
The same measure, in the same setting: under `CC(=O)OCC1OC(C#CCCCc2ccccc2)C=CC1OC(C)=O` (stereo not drawn) stands -1.12% [at 11.4 µM] and 1.25% [at 11.4 µM].
